High-throughput results: PubChem, National Center for Advancing Translational Sciences (NCATS)
The list is not random: actives were taken first. Their share in the collection is about 14%.
FBPA Giardia inh: Giardia lamblia aldolase inhibition. A8B2U2. purified Giardia FBPA. Potency, µM (series often up to 59.6 µM), most hits filed as inhibitors. hit rate 0.71% among 290,000. AID 2451; also: nearly all actives have a fitted effect of over 55% in size
Target sequence (A8B2U2 whole entry, looked up): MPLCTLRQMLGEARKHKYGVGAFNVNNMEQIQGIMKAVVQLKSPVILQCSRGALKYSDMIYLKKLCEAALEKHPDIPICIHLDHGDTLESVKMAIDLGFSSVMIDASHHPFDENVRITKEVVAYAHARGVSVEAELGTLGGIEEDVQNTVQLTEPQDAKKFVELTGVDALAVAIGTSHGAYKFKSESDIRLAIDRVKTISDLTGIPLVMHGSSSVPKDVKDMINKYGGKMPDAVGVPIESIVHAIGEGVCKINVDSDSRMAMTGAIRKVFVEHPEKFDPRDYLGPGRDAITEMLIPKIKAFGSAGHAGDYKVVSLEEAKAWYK
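40 nM FBPA preincubated 10 min at RT with compound (up to 57.5 uM final), then substrate plus GAPDH/TPI/NAD/arsenate coupling and diaphorase/resazurin added. Fluorescence read after 20 min at RT, 525/598 nm.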
HCMV antiviral: inhibitors of human cytomegalovirus | HFF cells, HCMV-luciferase reporter, 72 h; active compounds read low | activity change, negative = inhibition, % at 57.5 µM | hit rate 4.5% among 410,000 | AID 1259415; in the data active = activity change below about -60%; inconclusive = no clear call, values can overlap the other calls; inactive = above about -39%
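HFF cells seeded 16 h at 37C, treated with compounds, infected with luciferase-reporter HCMV at MOI 1 PFU/cell; luciferase read at 72 h post infection, normalized to buffer-only and Salinomycin controls.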
Sm TGR block: S. mansoni TGR enzyme inhibition. Q962Y6. purified TGR, DTNB reduction, TNB absorbance 405 nm. Potency, µM (highest dose often 114 µM), hits mostly inhibitors. hit rate 3% among 360,000; also: nearly all actives have a fitted effect of over 60% in size
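TGR 20 nM + NADPH 100 uM (dispensed conc.), cpd preinc 15 min RT; start with NADPH (500 uM addition) then DTNB (15 mM addition). Kinetic TNB absorbance, 405 nm filter. Four-parameter Hill fit across titration.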
Pf growth 96h: P. falciparum growth inhibition at 96 hours. AID 504834. P. falciparum luciferase reporter growth, 96 h. Potency, µM (series often up to 28.7 µM), usual class: inhibitors. hit rate 6.9% among 320,000
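Parasite growth measured via integrated firefly luciferase reporter in P. falciparum. Infected erythrocytes at 2% hematocrit, 0.05% parasitemia final were treated 96 hours at 37 C under 5% CO2, and luminescence was read.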
Pf growth 48h: P. falciparum growth inhibition at 48 hours (one generation); hit rate 5.9% among 310,000; P. falciparum luciferase growth in erythrocytes, 48 h; Potency, µM (doses to about 28.7 µM), most hits filed as inhibitors
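Growth was read as firefly luciferase luminescence after a 48 h, 37 C, 5% CO2 exposure of compounds to reporter-bearing P. falciparum cultures (0.1% parasitemia, 2% hematocrit final) in Albumax-supplemented RPMI 1640.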
Large screens that a line does not name were inactive. Unless noted, calls follow the shape of the dose curve; as a rule, active = well fitted curve in the direction sought with a large enough effect; inconclusive = small, poorly fitted or top-dose-only effect, or another doubt; inactive = no such curve, though single readings can be large; an effect the other way counts as inactive or inconclusive.

CN(Cc1ccc(-n2cccn2)cc1)Cc1cn(C)nc1-c1ccccc1F	Pf growth 96h inconclusive
COc1ccc(S(=O)(=O)N(C)C)cc1NC(=O)CCCSc1ccccc1	Pf growth 96h inconclusive, Pf growth 48h inconclusive
O=C(CCl)N=c1sccn1Cc1ccccc1Cl	HCMV antiviral -91, Pf growth 96h 0.74µM, Pf growth 48h 0.26µM
COC(=O)c1ccc(C(=O)N(C)C2CCCN(Cc3ccccc3F)C2)cc1 (centres undefined)	none
CCC(C)SCc1nc2ccccc2[nH]1 (centres undefined)	HCMV antiviral -63, Pf growth 96h inconclusive
CC(NC(=O)c1cccc(Nc2nc3ccccc3n3nnnc23)c1)c1ccccc1 (centres undefined)	HCMV antiviral -68 (no result: FBPA Giardia inh, Pf growth 96h, Pf growth 48h)
COc1cccc(CNC(=O)C2CCC(CNS(=O)(=O)c3ccc4c(c3)CCCC(=O)N4)CC2)c1 (centres undefined)	none (no result: FBPA Giardia inh, Pf growth 96h, Pf growth 48h)
CCCN(CCC)CCCNC(=O)Cn1cnc2sc(C)c(S(=O)(=O)N3CCOCC3)c2c1=O	none
COc1ccc(-n2nnnc2C2CCN(S(=O)(=O)c3ccc(C(C)(C)C)cc3)CC2)cc1	none (no result: FBPA Giardia inh, Pf growth 96h, Pf growth 48h)
Cc1cc(C)cc(-n2c(C)c3c(C)nnc(C)c3c2C)c1	Pf growth 96h inconclusive, Pf growth 48h inconclusive
c1cc2c3c(cccc3c1)NC1(CCC3(CC1)Nc1cccc4cccc(c14)N3)N2	HCMV antiviral inconclusive, Sm TGR block inconclusive, Pf growth 96h 6.6µM, Pf growth 48h 9.3µM
CCC(=O)n1nc(-c2ccc(Cl)cc2)nc1N	Pf growth 96h inconclusive
CCOC(=O)C1CCN(C(=O)c2cn(C)c(=O)c3cc(OC)c(OC)cc23)CC1	Sm TGR block inconclusive
Cc1cc(C)nc(NC(=NCCc2c[nH]c3ccccc23)NC(=O)Nc2ccc(Cl)c(Cl)c2)n1	Pf growth 96h 2.1µM, Pf growth 48h inconclusive
S=C(NCCc1ccccc1)Nc1ccc(Br)cc1	HCMV antiviral -75
C[C@@]1(O)CCOC(=O)C1	none (no result: HCMV antiviral, Sm TGR block, Pf growth 96h, Pf growth 48h)
CCOC(=O)c1c(-c2ccccc2)csc1NC(=O)CSc1nnc(C)s1	HCMV antiviral inconclusive, Pf growth 96h inconclusive, Pf growth 48h 2.9µM
CCCCNC(C(=O)Nc1ccc(Cl)c([N+](=O)[O-])c1)c1ccccc1 (centres undefined)	Pf growth 96h 12µM, Pf growth 48h inconclusive
CC(C)N1C(=O)CC2(CC[N+](C)(CCOC(=O)C(O)(c3ccccc3)c3ccccc3)CC2)C1=O (centres undefined)	none
C/C(=N\NC(=S)NCc1ccccc1)c1ccc(C)o1	HCMV antiviral -107, Pf growth 96h inconclusive
CCOc1ccc(CN2CCC(Cc3ccccc3)CC2)cc1	none
CCOC(=O)C1=C(N)Oc2cc(O)ccc2C1c1cccc([N+](=O)[O-])c1 (centres undefined)	HCMV antiviral -69 (no result: Sm TGR block)
CC1(C(=O)NCc2ccccc2)CCC(=O)N1CCCn1ccnc1 (centres undefined)	HCMV antiviral -99 (no result: FBPA Giardia inh, Sm TGR block, Pf growth 96h, Pf growth 48h)
O=C(Nc1ccc(OC(F)(F)F)cc1)Nc1cccnc1	Pf growth 96h 10µM, Pf growth 48h inconclusive
Cc1ccc(Cl)cc1N1CCN(S(=O)(=O)c2ccc3c(c2)CCCN3C(=O)C2CCC2)CC1	none (no result: FBPA Giardia inh, Pf growth 96h, Pf growth 48h)
COC(=O)Nc1ccc(S(=O)(=O)N2CCCCC2C(=O)O)cc1 (centres undefined)	Pf growth 96h inconclusive
Cc1noc(C)c1-c1ccc2ncnc(NC(C)c3ccccc3)c2c1 (centres undefined)	none (no result: HCMV antiviral, Sm TGR block, Pf growth 96h, Pf growth 48h)
CC1=CC(C)(C(Cl)(Cl)Cl)C(C)=CC1=NO (centres undefined)	HCMV antiviral -69 (no result: FBPA Giardia inh, Sm TGR block, Pf growth 96h, Pf growth 48h)
CCOC(=O)c1c(NC(=O)COC(=O)/C=C/c2ccccc2)sc(C(=O)NC)c1C	none (no result: FBPA Giardia inh)
CC(O)CCc1ccc(O)cc1 (centres undefined)	none
C[C@H]1C=C(C(=O)N2CCN(Cc3ccc4c(c3)OCO4)CC2)O[C@@H](OCc2ccc(CO)cc2)C1	Sm TGR block inconclusive, Pf growth 96h inconclusive, Pf growth 48h inconclusive
N=c1c(C(=O)NCCc2ccccc2)cc2c(=O)n3ccccc3nc2n1CC1CCCO1 (centres undefined)	Pf growth 96h inconclusive, Pf growth 48h 2.1µM
COC(=O)c1ccc(NC(=O)c2c(C(=O)Nc3ccccc3)sc3nc(C)cc(=O)n23)cc1	Pf growth 96h 11.7µM
COCCCn1c(C(=O)NC2CCCCC2C)cc2c(=O)n3cccc(C)c3nc21 (centres undefined)	Pf growth 96h inconclusive, Pf growth 48h inconclusive (no result: FBPA Giardia inh)
O=C(NCCc1ccccc1)C1CCCN(S(=O)(=O)c2cccc3nonc23)C1 (centres undefined)	none (no result: Pf growth 96h, Pf growth 48h)
Cn1c(S(=O)(=O)c2ccc([N+](=O)[O-])cc2)nc(Br)c1Br	Sm TGR block inconclusive, Pf growth 96h 9.3µM, Pf growth 48h inconclusive
O=C(OCC(=O)c1c[nH]c2ccccc12)c1ccco1	Pf growth 96h 5.22µM
COc1cc(C(=O)Nc2ccc3c(c2)N(C(=O)CN2CCN(C)CC2)c2ccccc2CC3)cc(OC)c1OC	Pf growth 96h inconclusive, Pf growth 48h 13.1µM
COCCNC(=O)CS(=O)Cc1nc(-c2ccc(OC)cc2)oc1C (centres undefined)	Pf growth 96h inconclusive (no result: Pf growth 48h)
COc1ccc(NC(=O)COc2ccccc2C(N)=O)cc1S(=O)(=O)N1CCCCC1	none (no result: FBPA Giardia inh, Sm TGR block, Pf growth 96h, Pf growth 48h)
Cc1cc(C)cc(Nc2ncc3c(n2)CC(c2ccco2)CC3=O)c1 (centres undefined)	Sm TGR block 50µM
CC(O)(c1cccnc1)c1nc(-c2cccc(C(F)(F)F)c2)cs1 (centres undefined)	none (no result: FBPA Giardia inh, Sm TGR block, Pf growth 96h, Pf growth 48h)
COc1ccccc1CCNC(C)CCc1ccc(O)cc1 (centres undefined)	none
Cc1cc(C(=O)CCC(=O)N(C)CC2COc3ccccc3O2)c(C)s1 (centres undefined)	none (no result: FBPA Giardia inh, Sm TGR block, Pf growth 96h, Pf growth 48h)
Cc1ccccc1CN(C)C(=O)[C@H](Cc1ccccc1)NC(=O)c1ccco1	Pf growth 96h 8.28µM, Pf growth 48h inconclusive (no result: FBPA Giardia inh)
Cc1ccc(CN2C(=O)C(C)Nc3ncnc(N4CCOCC4)c32)cc1 (centres undefined)	Pf growth 96h 12µM, Pf growth 48h 10µM (no result: FBPA Giardia inh)
CCCOc1ccc(NCC(=O)Nc2ccc(C)cc2C)cc1	FBPA Giardia inh inconclusive, Pf growth 96h inconclusive
CC(=O)Nc1ccc(S(=O)(=O)N(C)CC(=O)OCC(=O)c2ccc[nH]2)cc1	none (no result: FBPA Giardia inh, Sm TGR block, Pf growth 96h, Pf growth 48h)
CCCCNC(=O)C1(C)CCC(=O)N1CCCn1ccnc1 (centres undefined)	HCMV antiviral -71 (no result: FBPA Giardia inh, Sm TGR block, Pf growth 96h, Pf growth 48h)
COc1ccccc1NS(=O)(=O)c1ccc(C(=O)OCC(=O)NCc2ccco2)cc1	Sm TGR block 40µM
Cc1ccc(CCNC(=O)CS(=O)Cc2nc(-c3cccs3)oc2C)cc1 (centres undefined)	Sm TGR block 8.9µM
Cn1c(=O)c2c(ncn2CC(=O)N/N=C/C(Br)=C/c2ccccc2)n(C)c1=O	HCMV antiviral inconclusive
CCCc1ccc(-c2ccc(-c3noc(-c4ccncc4)n3)cc2)nc1	Pf growth 96h 10.4µM
CC(C)(C)c1ccc(-c2nc(SCCCOc3ccccc3)n3[nH]c(=O)cc3n2)cc1	HCMV antiviral inconclusive (no result: FBPA Giardia inh, Pf growth 96h, Pf growth 48h)
O=[N+]([O-])c1ccc(C2Oc3ccccc3C3CC(c4ccccc4)=NN32)s1 (centres undefined)	Sm TGR block 40µM, Pf growth 96h inconclusive (no result: HCMV antiviral)
COc1cc(/C=N/NC(=O)c2ccncc2)ccc1OC(=O)c1cc(OC)c(OC)c(OC)c1	none
O=C(CC12CC3CC(CC(C3)C1)C2)N1CCOCC1	none (no result: Pf growth 96h)
CCOC(=O)C1=C(c2ccccc2)NC(SCC(=O)Nc2ccccc2C)=C(C#N)C1c1ccco1 (centres undefined)	Pf growth 48h 8.3µM
